# Measurements from PubChem BioAssay (NCI).
# About 83,000 compounds went through this panel and 20% of them were active in at least one assay; those are over-represented in the sample as a whole.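 Note: values are percent growth. 100 is the growth of untreated cells, values between 100 and 0 indicate rising inhibition; between -100 and 0 indicates cell death.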 Unmarked numbers belong to inactive results. Activity calls are given as the source filed them.
# Tested on: OVCAR-3 ovarian
# Assay: NCI-60 one-dose screen, 48 h (100 = growth as untreated, 0 = no growth, -100 = all killed)
# Conditions: 10 µM unless noted
# Procedure: Growth inhibition of the OVCAR-3 human tumor cell line is measured as a screen for anti-cancer activity. Cells are grown in 96 well plates and exposed to the test compound for 48 hours. Compounds are tested at a single concentration, which is 10^-5 M for most compounds. The reported endpoint is percent growth (GI% or GIPRCNT), where numbers from 0 - 100% represent growth inhibition, and numbers from -100% - 0 represent cell death. For example, a value of 40 represents 60% growth inhibition. A value of 0 means no net growth occurred over the course of the experiment. A value of -40 indicates 40% of cells at the beginning of the experiment died by the end of the experiment. A value of -100 means all cells are dead at the end of the experiment.
# NCI-60 Human Tumor Cell Lines Screen was performed using the standard one-dose NCI protocol, which is described in more detail at https://dtp.cancer.gov/discovery_development/nci-60/default.htm.
# Compounds with GIPRCNT values below 10 were considered active. Activity score was based on GIPRCNT using the following formula: […]
# Score is 0 for GIPRCNT values of 100 or above, 50 for GIPRCNT values of 0, and 100 for GIPRCNT values of -100.
row,SMILES,growth
1,Nc1nc(C(=O)N/N=C/c2ccc(N3CCOCC3)cc2)nn1-c1ccc(S(N)(=O)=O)cc1,104%
2,COc1cc2c(cc1O)[C@@]1(C)[C@H](c3ccccc3Br)OC(=O)N1CC2,94.1%
3,CCCCC(=O)Nc1ncc(Cc2ccccc2Cl)s1,30.1%
4,CC1CN=C(c2cccc(-c3ccc(-c4ccccc4)o3)c2)N1 (stereo not given),10.6%
5,CC1(C)CC[C@]2(C(=O)N3CCOCC3)CC[C@]3(C)C(=CC[C@@H]4[C@@]5(C)C/C(=C/c6ccncc6)C(=O)C(C)(C)[C@@H]5CC[C@]43C)[C@@H]2C1,16.1%
6,CC/C=C\C/C=C/C=C1/C(=O)C=C[C@@H]1C/C=C\CCCC(=O)OC,11.1%
7,Cc1cscc(C)c1=S,121%
8,COC(=O)c1ccc2c(c1)c1c(C)c3ccncc3c(C)c1n2C,39.5%
9,CNC(=O)c1cc(Oc2ccc3nc(NC(=O)Nc4ccc(Cl)c(Cl)c4)sc3c2)ccn1,24.7%
10,CCCCCCNc1nc(NCCCCCC)c2[nH]c(NCCCCCC)nc2n1,26.5%
11,C=CCN=C(N)SCCCCCCSC(N)=NCC=C,95.9%
12,O=C(CCl)Nc1ccc2c(Nc3cc(O)ccc3Cl)ncnc2c1,-83.4% (active)
13,CCOC(=O)c1c2c(n3c1NCC3)-c1ccccc1C2=O,92.1%
14,CC(C)c1ccc(NC(=O)Nc2ccc(NC(=O)c3ccccc3N)cc2)cc1,49%
15,COc1ccc(C2=Nc3c/c(=C\c4c(O)[nH]c5cc(Cl)ccc45)ccc3=N2)cc1,27%
16,Oc1c(CN2CCCC2)cc(COCc2ccccc2)c2cccnc12,18.1%
17,CS(=O)(=O)Cc1cnc(C2OCCO2)s1,96.3%
18,CN(C)c1ccc(/C=C2/C=C(c3ccccc3)OC2=O)cc1,73.7%
19,NC(=O)c1ccc(NC(=O)c2oc3ccccc3c2-c2cnn(-c3ccccc3)c2)cc1,1.08% [50 µM] (active)
20,CC(C)c1ccc(C(=O)Nc2sc3cc(O)ccc3c2C#N)cc1,16.4%

row,SMILES,growth
1,O=C(CCCCl)NNc1nccc(Nc2ccc(S(=O)(=O)Nc3ccncc3)cc2)n1,104%
2,Oc1c(Cl)cc(Cl)c2ccc(Cn3cc(-c4cccc(C(F)(F)F)c4)nn3)nc12,15%
3,COC(=O)/C=C1/SC(=Nc2cccc(Cl)c2)N(CCc2c[nH]c3ccc(O)cc23)C1=O,3.41% (active)
4,O=C(Nc1cccnc1Nc1ccc(Cl)cc1)c1cn(Cc2ccc(F)cc2)nn1,107%
5,COc1ccc(-c2oc(=O)ccc2-c2cc(OC)c(OC)c(OC)c2)cc1O,-59.3% (active)
6,COc1ccc(/C=C/C(=O)c2cc3c(N)c(C(=O)Nc4ccccc4C)sc3nc2C)cc1,1.23% (active)
7,O=S(=O)(c1ccccc1)N1CCCN(c2nc(-c3ccccc3)nc3nc(-c4ccccc4)oc23)CC1,117%
8,O=C1/C(=C/c2cccc([N+](=O)[O-])c2)COc2ccc(O)cc21,34.4%
9,c1ccc(CCc2ccccc2-c2cc(-c3ccccc3)on2)cc1,96%
10,CCOC(=O)c1c(-c2ccccc2)n2c(=O)cc(C)c3c(O)c(O)cc1c32,0.992% (active)
11,Cc1ccc2[nH]c(=O)c3c(c2c1)OC(N)=C(C#N)C31C(=O)c2cccc3cccc1c23 (stereo not given),101%
12,COc1ccc(NC(=O)c2cccc(C3CCc4c(cc(OC)c(OC)c4OC)O3)c2)cc1 (stereo not given),6.25% (active)
13,COc1ccc2c(c1)c(-c1nonc1-c1cn(C)c3ccc(OC)cc13)cn2C,11.4%
14,C/C(=N\O)C(=O)NCCCCCC(=O)Nc1ccccc1,109%
15,Cc1cc(F)ccc1S(=O)(=O)Nc1cc(-c2c(O)ccc3ccccc23)c(O)c2ccccc12,17.3%
16,COc1ccc(Cl)cc1Nc1nc(C(F)(F)F)ccc1C(=O)N/N=C/c1ccccc1Cl,1.6% (active)
17,N#Cc1c(-c2ccccc2)cc(-c2ccccc2)n(CCCC(=O)NO)c1=O,8.36% (active)
18,C[C@H]1[C@H](C)CC[C@]2(C(=O)O)CC[C@]3(C)C(=CC[C@@H]4[C@@]5(C)C[C@@H](Cc6cn([C@@H]7O[C@H](CO)[C@@H](O)[C@H](O)[C@H]7O)nn6)[C@H](O)C(C)(C)[C@@H]5CC[C@]43C)[C@H]12,107%
19,Nc1ccc([N+](=O)[O-])cc1N=C/C=C/c1ccccc1,84.1%
20,COc1ccc(-c2ccc(=O)oc2C#Cc2cc(OC)c(OC)c(OC)c2)cc1O,-67.2% (active)
